# nsP2pro primary: inhibitors of chikungunya virus nsP2 protease; Q8JUX6; FRET peptide cleavage, nsP2pro, fluorescence 1 h; AID 1964107; 31,000 compounds, 1.1% hits; Potency, µM (series often up to 24.9 µM), without a hit: at the top dose activity change, negative = inhibition, actives largely listed as inhibitors; also: nearly all actives have a fitted effect of over 60% in size
#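 Enzyme 150 nM, substrate 2.5 uM (both final); Tris-HCl 10 mM pH 8.0 + 0.01% Tween 20; cpd up to 25 uM, 7 pts; 15 min preinc., 1 h RT; fluorescence ex 525/em 598.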
# nsP2 cell sec: cell-based CHIKV nsP2 protease inhibition, secondary | shares compounds with nsP2pro primary | cell-based CHIKV nsP2 protease reporter assay | Potency, µM (series often up to 51.1 µM), without a hit: at the top dose activity change, negative = inhibition, most hits filed as inhibitors | 450 compounds, 10% hits | AID 1964100; also: nearly all actives have a fitted effect of over 70% in size
# CHIKV NSP2 FL: inhibits full-length CHIKV NSP2 enzyme; shares compounds with nsP2pro primary; 410 compounds, 39% hits; Full-length CHIKV NSP2 protease enzymatic counterscreen; AID 1964101; Potency, µM (series often up to 50.7 µM), without a hit: top-dose activity change, negative = inhibition, hits mostly inhibitors; also: nearly all actives have a fitted effect of over 65% in size
# Furin counterscr: inhibits human furin in a CHIKV nsP2 protease selectivity counterscreen; Recombinant human furin enzymatic counterscreen, fluorogenic substrate; 410 compounds, 6% hits; shares compounds with nsP2pro primary; Potency, µM (titrated, usually from 50.6 µM), for the others: top-dose activity change, negative = inhibition, actives largely listed as inhibitors
# NS23 peptide cs: nsP2pro inhibition on native NS2/3 peptide substrate. 410 compounds, 34% hits. AID 1964103. Potency, µM (highest dose often 51 µM), for inactives: top-dose activity change, negative = inhibition, usual class: inhibitors. Purified CHIKV nsP2 protease, endogenous NS2/3 peptide cleavage. shares compounds with nsP2pro primary; also: nearly all actives have a fitted effect of over 55% in size
# Papain counter: papain protease inhibition, counterscreen for nsP2pro inhibitors; Potency, µM (series often up to 51 µM), for inactives: at the top dose activity change, negative = inhibition, hits mostly inhibitors; purified papain protease activity, enzymatic inhibition; AID 1964104; 410 compounds, 5% hits; shares compounds with nsP2pro primary
# Target sequence (P00784 whole entry, looked up): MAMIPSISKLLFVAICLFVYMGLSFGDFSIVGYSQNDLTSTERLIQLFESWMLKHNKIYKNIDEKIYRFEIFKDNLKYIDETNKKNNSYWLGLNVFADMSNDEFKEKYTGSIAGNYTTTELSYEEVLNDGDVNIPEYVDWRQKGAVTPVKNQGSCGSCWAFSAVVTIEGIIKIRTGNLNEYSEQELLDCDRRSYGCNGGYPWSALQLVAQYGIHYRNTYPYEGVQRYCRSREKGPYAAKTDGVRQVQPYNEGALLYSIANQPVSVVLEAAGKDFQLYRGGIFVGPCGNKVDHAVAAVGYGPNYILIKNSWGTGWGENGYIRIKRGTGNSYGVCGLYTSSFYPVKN
# nsP2pro confirm: confirmation of CHIKV nsP2 protease inhibitors; Potency, µM (series often up to 25.5 µM), without a hit: at the top dose activity change, negative = inhibition, actives largely listed as inhibitors; shares compounds with nsP2pro primary; CHIKV nsP2 protease enzymatic activity, qHTS; 410 compounds, 43% hits; also: nearly all actives have a fitted effect of over 75% in size
# HCV NS3 counter: inhibits HCV NS3/4A protease in an nsP2pro selectivity counterscreen; shares compounds with nsP2pro primary; HCV NS3/4A protease biochemical counterscreen; Potency, µM (doses to about 50.9 µM), actives largely listed as inhibitors; 410 compounds, 20% hits; AID 1964106; also: nearly all actives have a fitted effect of over 55% in size
# Starred values were filed as active, the others as inactive; i = inactive; ? = inconclusive; [ ] = remark or other dose. This excerpt belongs to a sample that is enriched for hits. Calls follow the shape of the full dose curve. % is scaled to controls: 0 for no effect and ±100 for the full control effect; potency is read from the fitted curve at half-maximal effect.
SMILES,nsP2pro primary,others
Cn1cc(C2=C(c3coc4ccccc34)C(=O)NC2=O)c2cc(Br)ccc21,85%,
Cc1noc(C)c1C(=O)N1CCOc2ccc(CCC(=O)NCC3CC3)cc2C1,5%,
COC(=O)c1c(NC(=O)Cc2coc3cc(C)ccc23)sc2c1CCC2,-6%,
CC(=O)N1CCc2cc(Br)cc(S(=O)(=O)CCC(=O)Nc3ccc(C)cc3Cl)c21,-17%,
O[C@@H]1C[C@@H](c2nc(Cc3ccc(F)cc3Cl)no2)N(Cc2ccc(OC(F)(F)F)cc2)C1,i,
COc1cc(C)c2c(c1C)C[C@H](C(C)C(=O)NCc1ccco1)CC2 (stereo partly drawn),7.9µM*,nsP2 cell sec=-14%
Cc1ccncc1C(=O)N1CC[C@@H]2CN(S(C)(=O)=O)[C@@H]2C1,i,
Cc1cc(CN2CCC23Cc2ccccc2NC3=O)no1 (stereo not drawn),-16%[39.2 µM],
COc1cccc(CNC(=O)N[C@@H]2CN(c3ncccn3)C[C@H]2CN(C)C)c1,-3%,
CN1CC[C@@H](NC(=O)Nc2ccc(C#N)cc2)C[C@@H]1c1nc2ccccc2[nH]1,16%,
CN1C[C@@H](NC(=O)CC(C)(C)CC(=O)O)C[C@H]1c1nc(-c2ccccn2)no1,2%[39.2 µM],
CC1=C(C(=O)O)N2C(=O)[C@@H](NC(=O)[C@H](N)c3ccccc3)[C@H]2SC1,0.31µM*,nsP2 cell sec=-6%;CHIKV NSP2 FL=0%;Furin counterscr=-9%;NS23 peptide cs=1%;Papain counter=-10%;nsP2pro confirm=-21%;HCV NS3 counter=i
COc1cccc(-c2no[n+]([O-])c2C#N)c1,-23%,
COc1ccc(OC)c(C(O)C(C)N)c1 (stereo not drawn),0%,
Cc1ccc(NC(=O)N2CCC(CCNC(=O)CC3CCCC3)CC2)cc1F,-10%,
N#CC1=C2SCN(C3CCCCC3)CN2C(=O)CC1c1ccc(Cl)cc1 (stereo not drawn),72%,
COc1ccc(-c2noc(CSc3nnc(C)n3-c3ccc(C)c(C)c3)n2)c(OC)c1,-8%,
CSc1ncc(Cl)c(C(=O)NCc2ccc(C)cc2)n1,-3%,
COC/C=C/c1cc(F)c(S(=O)(=O)N2CCN(S(=O)(=O)c3ccc4c(c3)OCCO4)CC2)cc1F,i,
COc1ccc(-c2cc([C@H]3CN4CC[C@H]3C[C@@H]4COC(=O)Nc3ccccc3)n(C)n2)cc1,i,
O=C1CCc2cc(S(=O)(=O)Nc3ccccn3)ccc2N1,-7%,
O=C1C(=Cc2cccnc2)C(=O)c2ccccc21,?,nsP2 cell sec=-11%;CHIKV NSP2 FL=?;Furin counterscr=-10%;NS23 peptide cs=18µM*;Papain counter=-7%;nsP2pro confirm=5µM*;HCV NS3 counter=?
CN(C)C(=O)[C@]12CCCC[C@@H]1N(CCc1ccccc1)C(=O)CC2,3%,
O=c1oc2c3c(ccc2c2ccccc12)OCN(Cc1cccc(Cl)c1)C3,-13%,
Cc1cccc(N2CCN(C(c3ccccc3)c3nnc(-c4ccccc4F)o3)CC2)c1C (stereo not drawn),-3%,
SMILES,nsP2pro primary,others
CCN(C(=O)Cc1nc(-c2ccc(OC)cc2)no1)c1cccc(Cl)c1,-18%,
COc1ccc(C(=O)N2C[C@@H]3C[C@H](C2)c2c(NS(=O)(=O)c4ccccc4)ccc(=O)n2C3)cc1,-9%,
Cc1ccsc1[C@@H]1CCN(Cc2ccc(-c3ccn[nH]3)o2)C[C@H]1O,3.5µM*,nsP2 cell sec=?;CHIKV NSP2 FL=?;Furin counterscr=0%;NS23 peptide cs=?;Papain counter=-3%;nsP2pro confirm=8µM*;HCV NS3 counter=?
COc1ccc(S(=O)(=O)c2c(C(=O)c3ccc(C)c(C)c3)cnc3ccc(F)cc23)cc1,-14%,
CC(C(=O)O)c1ccc(C(=O)c2cccs2)cc1 (stereo not drawn),-17%[39.2 µM],
CCOc1ccc(NC(=O)CN2CCN(S(=O)(=O)c3ccc(OC)cc3)CC2)cc1,-29%,
Cc1ccc(CNCc2cccn2-c2nnc(N3CCCC3)s2)cc1,-7%,
CCOc1ccc(CCNC(=O)CN2CCN(Cc3ccc(F)cc3Cl)C2=O)cc1OCC,-5%,
O=C(NC1CCCCC1)O[C@@H]1CO[C@H]2[C@@H]1OC[C@@H]2n1nnnc1-c1ccccc1,-4%[39.2 µM],
C[C@@]12C(=O)OC(=O)[C@]1(C)C1CCC2O1,5%,
NC(=O)NCC(=O)N1CC[C@@H]2[C@@H](CCC(=O)N2CCc2ccccn2)C1,4%,
Cc1cnc(CN2CC3(CCCN(C(=O)c4ccc(C)s4)C3)CCC2=O)cn1 (stereo not drawn),2%,

# Screening results as filed in PubChem BioAssay.
